Where a name gives a salt, the structure may show the parent alone.
How the values were obtained:
Assay in all cases: Euclidean distance of Cell Painting phenotypic profile (signed KS, 77 features) to DMSO centroid (dimensionless distance); 5 or 10 uM (library dependent); higher = stronger phenotypic change vs DMSO (phenoactivity)
Conditions in all cases: 48 h
786-O = system: 786-O
Method in brief: (§1)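 Phenoactivity is computed as Euclidean distance to the median vehicle profile. The profiles, drawn from 77 Harmony features scored as signed Kolmogorov-Smirnov statistics versus same-plate vehicle wells, were corrected for plate position, correlation-weighted and replicate-averaged at the top dose. Stained cells were imaged confocally at 20X (9 fields/well) after 48 h with library compounds at 10 or 5 uM, 0.1% DMSO final, in five cancer lines and a healthy fibroblast line.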

A549 = system: A549
Method in brief: as §1

DU145 = system: DU145
Method in brief: as §1

FB = system: FB
Method in brief: as §1

HEPG2 = system: HEPG2
Method in brief: as §1

OVCAR4 = system: OVCAR4
Method in brief: as §1

SMILES	Euclidean distance (786-O)	Euclidean distance (A549)	Euclidean distance (DU145)	Euclidean distance (FB)	Euclidean distance (HEPG2)	Euclidean distance (OVCAR4)
Cc1cc(CN2CCN(c3c(Br)cnc4nc(-c5ccc(N6CCN(C)CC6)cc5)[nH]c34)CC2)no1	1.51	1.27	1.12	0.806	1.67	1.25
CNC(=O)c1ccccc1Nc1nc(Nc2ccc(N3CCOCC3)cc2OC)ncc1Cl	2.97	3.02	2.18	3.92	2.08	3.5
CN1CCN(CC(=O)N2c3ccccc3C(=O)Nc3cccnc32)CC1 [Pirenzepine dihydrochloride]	0.695	1.06	0.77	0.7	1.03	0.804
Cc1ccc(C(C)C)c(O)c1 [Thymol]	0.798	1.8	1.2	0.901	0.572	1.46
S=P(N1CC1)(N1CC1)N1CC1 [Thiotepa]	2.52	3.76	2.03	2.35	2.68	3.07
C[C@]12CC[C@@H]3c4ccc(O)cc4CC[C@H]3[C@@H]1C[C@@H](O)[C@@H]2O [Estriol]	1.2	0.835	1.5	0.871	0.511	1.2
CN1CCN(C2=Nc3ccccc3Oc3ccc(Cl)cc32)CC1 [Loxapine Succinate]	0.937	0.901	1.33	0.885	0.582	0.838
CC1(C)Cc2c(sc(NC(=O)c3ccn[nH]3)c2C(N)=O)C(C)(C)O1	0.808	0.814	1.54	1.43	0.816	1.06
COc1ccc2cc1Oc1ccc(cc1)C[C@H]1c3cc(c(OC)cc3CCN1C)Oc1c(O)c(OC)cc3c1[C@H](C2)N(C)CC3 [Fangchinoline]	4.67	4.12	3.78	4.61	5.01	4.4
CC(C)(Oc1ccc(C2CC2(Cl)Cl)cc1)C(=O)O (centres undefined) [Ciprofibrate]	1.02	0.831	0.853	0.589	0.698	1.05
COCCCN1CCC(NC(=O)c2cc(Cl)c(N)c3c2OCC3)CC1 [Prucalopride Succinate]	0.846	1.22	1.04	1.4	0.733	1.47
Cc1ncc(-c2ccnc(Nc3ccc(S(C)(=O)=O)cc3)n2)n1C(C)C	2.6	3.78	3.05	3.19	3.09	3.43
C#C[C@]1(O)CC[C@H]2[C@@H]3CCC4=CCCC[C@@H]4[C@H]3CC[C@@]21C [Lynestrenol]	1.13	1.3	1.48	1.17	0.777	1.41
O[C@@H]1CO[C@H]2[C@@H]1OC[C@@H]2O [Isosorbide]	1.15	0.673	1.24	1.02	0.565	1.64
C[C@H](O)[C@H](O)[C@H]1CNc2[nH]c(N)nc(=O)c2N1 [Sapropterin Dihydrochloride]	0.821	0.501	0.871	0.819	0.542	0.643
O=NN(CCCl)C(=O)NCCCl [Carmustine]	1.97	0.741	1.29	0.896	0.515	0.875
CCOC(=O)C1=C(COCCN)NC(C)=C(C(=O)OC)C1c1ccccc1Cl (centres undefined) [Amlodipine]	0.785	0.917	0.877	1.06	1.06	0.837
CN[C@@H]1[C@@H](O)[C@@H](O[C@@H]2[C@@H](O)[C@H](O[C@H]3OC(CN)=CC[C@H]3N)[C@@H](N)C[C@H]2N)OC[C@]1(C)O [Sisomicin sulfate]	1.2	1.53	0.985	0.996	0.672	1.05
c1ccc(-c2ccc(C(c3ccccc3)n3ccnc3)cc2)cc1 (centres undefined) [Bifonazole]	1.54	1.43	1.19	1.17	0.639	1.31
CC1(C)CCC(C)(C)c2cc(NC(=O)c3ccc(C(=O)O)cc3)ccc21 [Tamibarotene]	1.13	1.55	1.77	3	0.884	1.24
O=C(CCCCCCC(=O)NO)NO [Suberohydroxamic acid]	1.22	1.22	1.18	2.06	1.84	1.28
COc1ccc(Cl)cc1C(=O)NCCc1ccc(S(=O)(=O)NC(=O)NC2CCCCC2)cc1 [Glyburide]	1.1	0.731	1.49	1.27	2.08	1.32
CN1CCc2c(c3ccccc3n2Cc2ccc(C(=O)NO)cc2)C1 [Tubastatin A HCl]	0.602	0.832	0.783	1.34	0.601	0.657
O=C(O)CCCCC(CCSCc1ccccc1)SCc1ccccc1 (centres undefined)	0.848	0.928	1.09	0.687	0.938	0.821

Reference: the supplement of paper PMC10127200
